In all, about 310,000 compounds went through this assay and about 1,000 (0.32%) were called active. A selection follows. Potency and affinity values are given separately. A number with no mark means an inactive call. How the calls were made is not given here.
Assay: PhoP regulon inhibitors, Salmonella typhi PhoP promoter GFP reporter, confirmatory (AID 1850);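 further: 0% = induced wells with vehicle and 100% = uninduced wells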
Settings: fluorescence, 4 h, at 50 µM, stronger effect = higher value

SMILES	inhibition [%]
CC1CCN(CCCCOc2ccc(C(C)(C)C)cc2)CC1	-0.73
COCCCNCCCOc1ccc(C(C)(C)c2ccccc2)cc1	0.01
Cc1ccc(OCCCCCCN2CCNCC2)cc1	11.8
CC(C)(c1ccccc1)c1ccc(OCCN2CCOCC2)cc1	-18
CC(C)(C)c1ccc(OCCCN2CCCC2)cc1	-5.11
COCCNCCCOc1ccc(C(C)(C)c2ccccc2)cc1	3.55
Cn1c(SCC(=O)Nc2ccc3c(c2)OCCO3)nnc1-c1ccccn1	-2.36
COCCNc1c([N+](=O)[O-])c(=O)n(-c2ccccc2)c2ccccc12	-1
Cn1c(N)c(N2CCN(c3ccccc3)CC2)c(=O)[nH]c1=O	-2.5
O=C(COC(=O)CCC(=O)c1ccc(F)cc1)NCc1ccco1	11.3
COC(=O)c1sc2ccccc2c1NC(=O)c1ccc(S(=O)(=O)N2CCCCC2)cc1	10.9
CN(CCOc1ccc(Cl)cc1)C(=O)C1CCN(C(=O)c2ccc(Cl)cc2)CC1	-3.38
CC(C)C(=O)NC(c1cccs1)c1cc([N+](=O)[O-])c2cccnc2c1O (centres undefined)	-8.78
CCCC(=O)NC(c1cccs1)c1cc([N+](=O)[O-])c2cccnc2c1O (centres undefined)	-5.59
CC(=O)NC(c1ccccc1)c1cc([N+](=O)[O-])c2cccnc2c1O (centres undefined)	0.16
CCCC(=O)NC(c1ccco1)c1cc(Cl)c2cccnc2c1O (centres undefined)	-13.5
COc1ccc(S(=O)(=O)N2CCOCC2)cc1N=Nc1sc(N)nc1-c1ccccc1	0.93
CCCCOC(=O)C1CCCC(C(=O)OCCCC)N1 (centres undefined)	2.58
CCCCCCCCOC(=O)C[N+](C)(C)C/C=C(/C)Cl	-1.52
CCCCCCCCCCOC(=O)C[N+](C)(C)C/C=C(/C)Cl	-3.67
CCCCCOC(=O)CC(C(=O)OCCCCC)N1CCCCC1 (centres undefined)	1.36
CC12CN3CCN(CC(C3)/C1=N/NC(=O)Nc1ccccc1)C2	3.04
CCOc1ccc(NC(=O)CN(C)C(=O)c2cn3ccccc3n2)cc1OCC	-2.5
O=C(c1ccc(F)cc1)C1CCN(C(=S)Nc2ccc(F)cc2)CC1	1.13
C/C(=N\NC(=O)c1nnn(-c2nonc2N)c1-c1ccc2c(c1)OCO2)c1ccccc1	-37.7

SMILES	inhibition [%]
CC1CC(C)CN(CCOc2cccc(Cl)c2Cl)C1 (centres undefined)	-0.58
CC1CN(CCOc2ccc(Cl)cc2Cl)CC(C)O1 (centres undefined)	10.8
CC1CC(C)CN(S(=O)(=O)N2CCCC(C(=O)NCCc3ccccc3)C2)C1 (centres undefined)	6.06
NS(=O)(=O)c1ccc(CCNC(=O)c2cc([N+](=O)[O-])ccc2N2CCCCC2)cc1	7.9
O=C(CCc1ccc(S(=O)(=O)N2CCOCC2)cc1)N1CCN(Cc2ccc3c(c2)OCO3)CC1	-0.09
CCN1CCN(CCNC(=O)c2ccc3c(c2)N(Cc2ccc(F)cc2)C(=O)c2ccccc2S3=O)CC1 (centres undefined)	-3.27
CCN1CCN(CCNC(=O)c2ccc(/C=C3/Sc4ccccc4N(Cc4cccc(Cl)c4)C3=O)cc2)CC1	47.7
Cc1ccc(C(=O)Nc2cccc(C(=O)NC3CCCCC3)c2)cc1	7.56
CCOC(=O)c1c(C)c(-c2ccccc2)n(CC(=O)N2CCN(C)CC2)c1C	-2.34
O=C1Nc2ccccc2C1=Nc1cccc([N+](=O)[O-])c1	6.17
O=C1Nc2ccccc2Nc2ccc([N+](=O)[O-])cc21	-12.2
COc1ccccc1OCc1ccc(C(=O)NCc2ccco2)o1	-2.77
COc1ccc2cc(C(=O)N/N=C/c3sc4ccccc4c3O)ccc2c1	-4.14
COc1ccc(C(=O)N/N=C/c2c[nH]c3ccccc23)cc1	4.58
O=C(N/N=C/c1sc2ccccc2c1O)c1ccccc1	-3.49
O=C(N/N=C/c1ccccc1O)c1cccc2ccccc12	3.31
Cc1ccc(CN2CCCN(Cc3ccc(F)cc3Cl)S2(=O)=O)cc1	0.28
O=C(O)C1CC(O)CN1c1nc(Cl)ccc1[N+](=O)[O-] (centres undefined)	4.36
O=C1CC2(CCCC2)Oc2ccccc21	9.18
CC(C)(C)c1cc(NCCCn2ccnc2)n2ncc(-c3ccc(Cl)cc3)c2n1	-8.35
CC(C)(C)c1cc(NCc2ccccn2)n2ncc(-c3ccc(Cl)cc3)c2n1	-9.09
CC(C)(C)c1cc(NCCCn2ccnc2)n2ncc(-c3ccccc3)c2n1	12.3
CC(C)Nc1cc(C(C)(C)C)nc2c(-c3ccccc3)cnn12	0.99
COC(=O)[C@@H](NC(=O)N1CCC(Cc2ccccc2)CC1)C(C)C	-13.1
